According to PubChem BioAssay (Tox21):
Results filed as inconclusive are left out. Calls of active or inactive are those of the source. Unless noted, calls follow the shape of the dose curve; as a rule, active = well fitted curve in the direction sought with a large enough effect in the repeat runs; inconclusive = weak or mixed curves; inactive = no such curve, though single readings can be large; an effect the other way counts as inactive or inconclusive.

Tests used:
[1] = qHTS assay to identify small molecule agonists of the estrogen receptor beta (ER-beta) signaling pathway - cell viability counter screen (AID 1259380); also: nearly all actives have a fitted effect of over 30% in size; also: potency is read from the fitted curve at half-maximal effect
In short: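 Cell viability counter screen: CellTiter-Glo luminescence (30 min, room temperature) measured in the same wells as the beta-lactamase readout, after 16 hr compound exposure at 37C of ER-beta-bla HEK293T cells in 2% charcoal-stripped FBS medium.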

[2] = molecular target: Androgen receptor (Homo sapiens) (UniProt P10275); test: qHTS assay to identify small molecule agonists of the androgen receptor (AR) signaling pathway in the presence of an antagonist (AID 1259381; calls by dose curve; also: nearly all actives have a fitted effect of over 15% in size)
Androgen receptor (Homo sapiens), sequence (P10275 whole entry, looked up): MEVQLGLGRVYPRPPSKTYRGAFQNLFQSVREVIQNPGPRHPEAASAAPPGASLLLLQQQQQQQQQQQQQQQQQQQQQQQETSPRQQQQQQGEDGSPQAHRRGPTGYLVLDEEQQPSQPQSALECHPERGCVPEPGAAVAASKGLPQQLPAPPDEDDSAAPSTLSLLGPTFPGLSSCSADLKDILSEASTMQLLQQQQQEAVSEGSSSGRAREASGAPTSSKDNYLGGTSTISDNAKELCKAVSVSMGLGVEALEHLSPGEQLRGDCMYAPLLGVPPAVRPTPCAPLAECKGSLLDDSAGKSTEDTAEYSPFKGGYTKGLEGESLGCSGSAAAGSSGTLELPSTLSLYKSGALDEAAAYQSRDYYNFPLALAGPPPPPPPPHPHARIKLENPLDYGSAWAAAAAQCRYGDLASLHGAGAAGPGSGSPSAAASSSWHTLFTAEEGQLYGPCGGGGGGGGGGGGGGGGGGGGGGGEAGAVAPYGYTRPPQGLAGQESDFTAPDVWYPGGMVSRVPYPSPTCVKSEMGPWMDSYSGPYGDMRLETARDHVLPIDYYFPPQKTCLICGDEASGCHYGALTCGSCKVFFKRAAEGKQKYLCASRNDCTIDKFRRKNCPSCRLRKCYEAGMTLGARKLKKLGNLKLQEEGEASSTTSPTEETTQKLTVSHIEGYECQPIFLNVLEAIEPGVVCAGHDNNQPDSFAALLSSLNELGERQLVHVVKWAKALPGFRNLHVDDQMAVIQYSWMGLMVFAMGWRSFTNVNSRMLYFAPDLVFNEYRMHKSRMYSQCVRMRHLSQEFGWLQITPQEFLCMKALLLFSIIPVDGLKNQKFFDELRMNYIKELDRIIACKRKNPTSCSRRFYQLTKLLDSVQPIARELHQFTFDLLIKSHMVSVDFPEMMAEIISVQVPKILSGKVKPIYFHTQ
In short: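 Agonist-mode confirmation run against 3.0 uM final nilutamide: compounds titrated at 15 concentrations onto MDA-kb2 MMTV-luciferase reporter cells. Luminescence measured with ONE-Glo following 16 hr incubation, 37C, 0% CO2.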

[3] = molecular target: Estrogen receptor (Homo sapiens) (UniProt P03372); test: qHTS assay to identify small molecule agonists of the estrogen receptor alpha (ER-alpha) signaling pathway in the presence of an antagonist (AID 1259383; calls by dose curve; also: nearly all actives have a fitted effect of over 15% in size; also: potency is read from the fitted curve at half-maximal effect; as to activation: top concentration of the series differs between compounds)
Estrogen receptor (Homo sapiens), sequence (P03372 whole entry, looked up): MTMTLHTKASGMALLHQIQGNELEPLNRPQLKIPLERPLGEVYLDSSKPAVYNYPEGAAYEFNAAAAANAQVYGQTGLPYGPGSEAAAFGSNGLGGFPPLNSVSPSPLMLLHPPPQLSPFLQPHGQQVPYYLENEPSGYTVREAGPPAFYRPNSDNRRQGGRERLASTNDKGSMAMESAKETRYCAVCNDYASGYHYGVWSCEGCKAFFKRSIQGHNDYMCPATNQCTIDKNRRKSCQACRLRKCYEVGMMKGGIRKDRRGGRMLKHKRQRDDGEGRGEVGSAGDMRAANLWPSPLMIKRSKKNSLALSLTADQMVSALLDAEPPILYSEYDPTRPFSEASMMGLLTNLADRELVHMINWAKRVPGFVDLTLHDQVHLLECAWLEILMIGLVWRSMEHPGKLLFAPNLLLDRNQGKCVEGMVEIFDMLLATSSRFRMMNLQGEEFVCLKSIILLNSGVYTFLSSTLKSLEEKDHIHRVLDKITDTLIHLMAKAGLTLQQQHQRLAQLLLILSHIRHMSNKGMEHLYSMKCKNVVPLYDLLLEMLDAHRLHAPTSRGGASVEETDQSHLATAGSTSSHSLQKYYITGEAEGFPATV
In short: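 Agonist-mode confirmation run in the presence of 10.0nM (final) ICI-182,780 antagonist. The reporter was ERE-driven luciferase in VM7Luc4E2 cells, grown in charcoal-stripped serum. Cells were exposed to 15-concentration compound series for 22hr, then ONE-Glo luminescence was read.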

[4] = qHTS assay to identify small molecule agonists or antagonists of the thyroid stimulating hormone receptor (TSHR) signaling pathway - wild type cell line counter screen (AID 1259384; calls by dose curve)
In short: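 Wild-type HEK293 cells were plated 18 h at 37 C/5% CO2, pin-dosed with compound plus Ro20-1724 medium, held 30 min at room temperature, then given cAMP-d2 and anti-cAMP-cryptate; fluorescence was read after 1 h. Fifteen concentrations, triplicate.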

[5] = molecular target: Thyrotropin receptor (Homo sapiens) (UniProt P16473); test: qHTS assay to identify small molecule antagonists of the thyroid stimulating hormone receptor (TSHR) signaling pathway (AID 1259385; calls by dose curve; also: nearly all actives have a fitted effect of over 20% in size)
Thyrotropin receptor (Homo sapiens), sequence (P16473 whole entry, looked up): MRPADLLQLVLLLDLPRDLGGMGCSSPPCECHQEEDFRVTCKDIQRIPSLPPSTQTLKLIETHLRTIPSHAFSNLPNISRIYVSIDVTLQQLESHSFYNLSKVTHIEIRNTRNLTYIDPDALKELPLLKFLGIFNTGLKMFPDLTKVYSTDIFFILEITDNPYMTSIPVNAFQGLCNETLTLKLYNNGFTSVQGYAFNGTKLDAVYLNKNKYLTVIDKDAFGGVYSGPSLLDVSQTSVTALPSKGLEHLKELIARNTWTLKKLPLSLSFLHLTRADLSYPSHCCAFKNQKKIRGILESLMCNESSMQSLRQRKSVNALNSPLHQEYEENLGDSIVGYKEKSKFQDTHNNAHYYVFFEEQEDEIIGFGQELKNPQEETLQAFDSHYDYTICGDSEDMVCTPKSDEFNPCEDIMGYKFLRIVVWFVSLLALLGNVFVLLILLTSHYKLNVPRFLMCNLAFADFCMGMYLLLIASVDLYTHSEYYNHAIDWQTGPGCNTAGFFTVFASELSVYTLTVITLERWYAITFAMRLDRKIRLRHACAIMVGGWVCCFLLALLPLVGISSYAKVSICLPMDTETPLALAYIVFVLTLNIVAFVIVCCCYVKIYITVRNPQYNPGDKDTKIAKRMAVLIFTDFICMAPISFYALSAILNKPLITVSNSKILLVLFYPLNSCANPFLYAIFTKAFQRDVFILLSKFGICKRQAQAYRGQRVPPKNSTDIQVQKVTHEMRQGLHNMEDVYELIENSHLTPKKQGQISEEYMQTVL
In short: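 TSHR-HEK293 cells were plated and held 18 h at 37C/5% CO2, then given compound plus Ro20-1724 and stimulated with TSH at 1.5 ng/mL final. After 30 min at room temperature, cAMP was detected with cAMP-d2/anti-cAMP-cryptate (1 h) by fluorescence.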

[6] = qHTS assay to identify small molecule agonists of the estrogen receptor alpha (ER-alpha) signaling pathway in the presence of an antagonist - cell viability counter screen (AID 1259386); also: nearly all actives have a fitted effect of over 30% in size; also: potency is read from the fitted curve at half-maximal effect
In short: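 Compounds tested at 15 concentrations for 22 h at 37C alongside 10.0nM (final) ICI-182,780 antagonist, in VM7Luc4E2 cells grown in phenol red-free, charcoal-stripped medium. Viability read by CellTiter-Fluor fluorescence after 1 h reagent incubation.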

[7] = molecular target: Progesterone receptor (Homo sapiens) (UniProt P06401); test: qHTS assay to identify small molecule antagonists of the progesterone receptor (PR) signaling pathway (AID 1346795; active = well fitted inhibition curve with a large enough effect in the signal ratio in the repeat runs, not every such curve was filed as active; the % refers to the signal ratio; also: potency is read from the fitted curve at half-maximal effect)
Progesterone receptor (Homo sapiens), sequence (P06401 whole entry, looked up): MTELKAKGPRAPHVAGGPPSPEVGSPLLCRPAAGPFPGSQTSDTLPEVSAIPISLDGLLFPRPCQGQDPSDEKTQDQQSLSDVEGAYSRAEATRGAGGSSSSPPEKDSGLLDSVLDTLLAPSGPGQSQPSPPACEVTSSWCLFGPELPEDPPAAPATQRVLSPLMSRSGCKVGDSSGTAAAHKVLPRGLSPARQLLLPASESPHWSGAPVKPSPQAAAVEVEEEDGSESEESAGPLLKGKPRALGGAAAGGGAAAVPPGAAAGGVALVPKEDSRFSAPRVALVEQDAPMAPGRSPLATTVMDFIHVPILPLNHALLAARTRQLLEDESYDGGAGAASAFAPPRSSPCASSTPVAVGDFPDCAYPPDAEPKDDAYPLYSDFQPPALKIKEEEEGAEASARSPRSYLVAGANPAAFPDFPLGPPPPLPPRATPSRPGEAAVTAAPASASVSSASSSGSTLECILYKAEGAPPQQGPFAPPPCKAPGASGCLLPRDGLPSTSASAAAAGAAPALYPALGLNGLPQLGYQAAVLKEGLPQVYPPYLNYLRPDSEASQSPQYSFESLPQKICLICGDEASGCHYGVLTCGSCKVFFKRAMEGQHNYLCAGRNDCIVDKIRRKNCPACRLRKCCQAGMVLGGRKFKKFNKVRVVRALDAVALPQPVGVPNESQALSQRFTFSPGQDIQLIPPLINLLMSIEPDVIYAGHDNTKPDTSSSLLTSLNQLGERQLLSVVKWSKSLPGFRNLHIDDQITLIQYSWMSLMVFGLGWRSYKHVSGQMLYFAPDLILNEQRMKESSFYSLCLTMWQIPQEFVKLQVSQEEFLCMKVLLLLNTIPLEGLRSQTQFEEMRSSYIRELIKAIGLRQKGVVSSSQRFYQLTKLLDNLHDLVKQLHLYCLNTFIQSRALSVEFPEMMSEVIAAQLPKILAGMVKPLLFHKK
In short: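 Inhibition of R5020-induced (1 nM final) beta-lactamase reporter signal in PR-UAS-bla HEK293T cells was scored by FRET fluorescence after overnight (16 hr) compound treatment.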

[8] = qHTS assay to identify small molecule antagonists of the progesterone receptor (PR) signaling pathway - cell viability counter screen (AID 1346798); also: nearly all actives have a fitted effect of over 50% in size; also: potency is read from the fitted curve at half-maximal effect
In short: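 ATP content as viability readout: CellTiter-Glo luminescence, 30 min room temperature, in PR-UAS-bla HEK293T cells after 16 hr compound/R5020 treatment at 37C and 5% CO2.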

[9] = qHTS assay to identify small molecule antagonists of the TGF-beta/Smad signaling pathway - cell viability counter screen (AID 1346824); also: nearly all actives have a fitted effect of over 50% in size
In short: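 SBE-bla HEK 293T cells were plated overnight at 37 C, then given compounds in DMSO plus TGF-beta1 (added as 0.25 ng/mL solution) for 5 hr. After the bla read, CellTiter-Glo was added to the same wells and luminescence read after 30 min at room temperature.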

[10] = qHTS assay to identify small molecule agonists of the TGF-beta/Smad signaling pathway (AID 1346859; active = well fitted activation curve with a large enough effect in the signal ratio in the repeat runs, not every such curve was filed as active; the % refers to the signal ratio; also: series mostly up to about 77 µM)
In short: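 Stable Smad binding element-beta-lactamase HEK 293T cells; 5 hr compound exposure at 37 C under 5% CO2; 2 hr room-temperature substrate step; fluorescence excited at 405 nm, collected at 460 nm and 530 nm.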

[11] = molecular target: Thyrotropin-releasing hormone receptor (Homo sapiens) (UniProt P34981); test: qHTS assay to identify small molecule antagonists of the thyrotropin-releasing hormone receptor (TRHR) signaling pathway (AID 1346877; active = well fitted inhibition curve with a large enough effect in the repeat runs, not every such curve was filed as active; also: series mostly up to about 51 µM)
Thyrotropin-releasing hormone receptor (Homo sapiens), sequence (P34981 whole entry, looked up): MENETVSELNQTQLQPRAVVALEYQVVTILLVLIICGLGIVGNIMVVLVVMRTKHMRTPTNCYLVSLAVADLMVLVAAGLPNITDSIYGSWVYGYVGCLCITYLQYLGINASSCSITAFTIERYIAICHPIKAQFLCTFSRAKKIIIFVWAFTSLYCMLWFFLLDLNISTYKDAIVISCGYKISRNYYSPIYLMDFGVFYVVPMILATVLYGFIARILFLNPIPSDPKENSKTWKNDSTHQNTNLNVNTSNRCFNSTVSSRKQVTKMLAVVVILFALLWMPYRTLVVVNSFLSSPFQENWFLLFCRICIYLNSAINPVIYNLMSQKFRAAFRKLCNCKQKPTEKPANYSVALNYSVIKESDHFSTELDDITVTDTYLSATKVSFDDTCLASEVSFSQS
In short: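 Antagonist mode: after a 5 min room-temperature compound exposure, cells were stimulated with 1 nM (final) TRH. Dye-loaded TRHR-HEK293 cells were used, and calcium-dependent fluorescence was followed for 3 min, with 15-point titrations run in triplicate.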

[12] = molecular target: Thyrotropin-releasing hormone receptor (Homo sapiens) (UniProt P34981); test: qHTS assay to identify small molecule agonists of the thyrotropin-releasing hormone receptor (TRHR) signaling pathway (AID 1346891; calls by dose curve;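 also: HEK293 cells expressing TRHR with calcium dye readout; series mostly up to about 58 µM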)
In short: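 In 1536-format, 1500 TRHR-Hek293 cells per well grew 18 h, took up calcium dye for 2 h at 37 °C, received compound, and were read kinetically; 15-point titrations, triplicates.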

[13] = molecular target: Estrogen receptor beta (Homo sapiens) (UniProt Q92731); test: qHTS assay to identify small molecule agonists of the estrogen receptor beta (ER-beta) signaling pathway (AID 1259377; active = well fitted activation curve with a large enough effect in the signal ratio in the repeat runs, not every such curve was filed as active; the % refers to the signal ratio)
Estrogen receptor beta (Homo sapiens), sequence (Q92731 whole entry, looked up): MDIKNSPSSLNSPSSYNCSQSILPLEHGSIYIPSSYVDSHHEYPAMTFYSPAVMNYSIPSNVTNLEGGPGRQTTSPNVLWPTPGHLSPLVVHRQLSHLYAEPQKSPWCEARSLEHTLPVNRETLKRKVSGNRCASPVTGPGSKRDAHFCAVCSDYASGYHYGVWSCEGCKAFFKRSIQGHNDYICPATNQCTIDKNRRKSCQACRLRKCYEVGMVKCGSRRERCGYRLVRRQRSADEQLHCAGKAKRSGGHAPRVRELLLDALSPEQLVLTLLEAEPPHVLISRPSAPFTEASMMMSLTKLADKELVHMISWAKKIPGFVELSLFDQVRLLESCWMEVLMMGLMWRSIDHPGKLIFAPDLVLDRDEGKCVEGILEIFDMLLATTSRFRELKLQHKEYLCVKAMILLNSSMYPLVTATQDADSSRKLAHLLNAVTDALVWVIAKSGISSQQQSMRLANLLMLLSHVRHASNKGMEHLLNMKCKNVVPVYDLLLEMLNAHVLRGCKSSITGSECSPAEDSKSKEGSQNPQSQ
In short: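 In HEK293T cells bearing a UAS-beta-lactamase reporter under ER-beta control, DMSO-delivered compounds were incubated for 16 hr at 37C. Activity was detected as fluorescence 2 hours after LiveBLAzer B/G FRET substrate addition.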

[14] = qHTS assay to identify small molecule agonists of the androgen receptor (AR) signaling pathway in the presence of an antagonist - cell viability counter screen (AID 1259379);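 also: MDA-kb2 human breast cancer cells carrying an MMTV luciferase reporter; series mostly up to about 92 µM; nearly all actives have a fitted effect of over 25% in size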
In short: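 Cytotoxicity counter-screen run in the same wells as the nilutamide-challenged (3.0 µM final) AR agonist assay in MDA-kb2 cells. Compounds tested at 15 concentrations for 16 h, 37 °C without CO2; CellTiter-Fluor fluorescence read.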

[15] = qHTS assay to identify small molecule antagonists of the estrogen receptor beta (ER-beta) signaling pathway - cell viability counter screen (AID 1259382); also: series mostly up to about 92 µM; nearly all actives have a fitted effect of over 55% in size
In short: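 Cytotoxicity was measured in the same wells by CellTiter-Glo luminescence after 30 min at room temperature. Cells were ER-beta-bla HEK293T in charcoal-stripped serum, given compound together with 1 nM E2 and incubated 16 h at 37C.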

[16] = molecular target: Progesterone receptor (Homo sapiens) (UniProt P06401); test: qHTS assay to identify small molecule agonists of the progesterone receptor (PR) signaling pathway (AID 1346784; calls by dose curve; also: nearly all actives have a fitted effect of over 30% in size; also: potency is read from the fitted curve at half-maximal effect)
In short: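 Using charcoal-stripped serum (2%) to limit endogenous steroids, PR-UAS-bla HEK 293T cells received compounds for 16 hr at 37C after 6 hr plating; beta-lactamase FRET fluorescence was recorded following 2 hr substrate loading at room temperature.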

[17] = qHTS assay to identify small molecule agonists of the progesterone receptor (PR) signaling pathway - cell viability counter screen (AID 1346799; calls by dose curve; also: nearly all actives have a fitted effect of over 45% in size; also: potency is read from the fitted curve at half-maximal effect)
In short: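 Cytotoxicity in PR-bla HEK293T cells: 16 h compound, 37C; CellTiter-Glo added post-FRET read; luminescence after 30 min RT.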

[18] = qHTS assay to identify small molecule agonists of the TGF-beta/Smad signaling pathway - cell viability counter screen (AID 1346829); also: top concentration of the series differs between compounds; nearly all actives have a fitted effect of over 45% in size
In short: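 CellTiter-Glo luminescence readout; SBE-bla HEK 293T cells, overnight plating, compound 5 hr at 37 C/5% CO2, then bla substrate 2 hr RT, then CellTiter-Glo 30 min RT.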

[19] = molecular target: Estrogen receptor beta (Homo sapiens) (UniProt Q92731); test: qHTS assay to identify small molecule antagonists of the estrogen receptor beta (ER-beta) signaling pathway (AID 1259378; active = well fitted inhibition curve with a large enough effect in the signal ratio in the repeat runs, not every such curve was filed as active; the % refers to the signal ratio; also: potency is read from the fitted curve at half-maximal effect)
In short: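 ER-beta-UAS-bla HEK293T (GripTite) cells in 2% charcoal-stripped FBS medium were preincubated 6 hr at 37C, dosed with compound, then stimulated with 1 nM E2 (final) for 16 hr; beta-lactamase reporter read by B/G FRET fluorescence after 2 hr substrate loading.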

Measured: Potency

O=c1[nH]c2cc(Cl)ccc2n1C1CCNCC1
not listed: [13] | [14] | [15] | [16] | [17] | [18] | [19]
inactive: all other assays above

COP(=S)(OC)Oc1ccc([N+](=O)[O-])c(C)c1
inactive: [13] | [14] | [15] | [3] | [5] | [8] | [9] | [10] | [12]
active: [7] 6.11 µM

c1cc[n+]2c(c1)-c1cccc[n+]1CC2
active: [6] 29.8 µM
not listed: [2] | [5] | [13] | [19]
inactive: all other assays above

c1ccc(Nc2ccc(Nc3ccccc3)cc2)cc1
active: [19] 0.136 µM | [3] 54.3 µM | [7] 6.09 µM
inactive: [13] | [14] | [4] | [5] | [16] | [9] | [10] | [12]

CCCC[N+]1(C)CCCC1 (tested in a mixture with another compound)
inactive: [14] | [1] | [16] | [7] | [8] | [17] | [9] | [18] | [10]

FC(F)C(F)(F)OCC(Cn1cncn1)c1ccc(Cl)cc1Cl (configuration not stated)
active: [1] 60.8 µM | [7] 19.2 µM
inactive: [13] | [4] | [16] | [18] | [10] | [11] | [12]

C[C@@H]1CC2=CC(=O)CC[C@@H]2[C@H]2CC[C@@]3(C)[C@@H](CC[C@]3(C)O)[C@@H]21
inactive: [14] | [1] | [15] | [4] | [6] | [7] | [9] | [18] | [10]
active: [16] 0.0017 µM

CCCCN(CCCC)C(=S)[S-].CCCCN(CCCC)C(=S)[S-].[Ni+2]
inactive: [14] | [1] | [3] | [6] | [16] | [7] | [8] | [17] | [9] | [10]

BrCCCBr
not listed: [3] | [12] | [13] | [19]
inactive: all other assays above

CN1C2CCC(C)(C)C1CC(OC(=O)C(O)(c1cccs1)c1cccs1)C2 (configuration not stated)
not listed: [2] | [3] | [5] | [13] | [17] | [19]
inactive: all other assays above

O=S1OCC2C(CO1)C1(Cl)C(Cl)=C(Cl)C2(Cl)C1(Cl)Cl (configuration not stated)
inactive: [2] | [4] | [6] | [9] | [18] | [10]
active: [1] 48.5 µM | [8] 61.1 µM | [17] 68.7 µM

Oc1cc(Cl)cc(Cl)c1
inactive: [14] | [1] | [15] | [6] | [9] | [18] | [10] | [11] | [12]
